Luciferase inh – Photinus pyralis luciferase inhibition; P08659; purified P. pyralis luciferase, luminescence, biochemical; 76,000 compounds, 2.5% hits; Potency, µM (doses to about 115 µM), actives largely listed as inhibitors; AID 1347043; also: nearly all actives have a fitted effect of over 65% in size
Target sequence (P08659 whole entry, looked up): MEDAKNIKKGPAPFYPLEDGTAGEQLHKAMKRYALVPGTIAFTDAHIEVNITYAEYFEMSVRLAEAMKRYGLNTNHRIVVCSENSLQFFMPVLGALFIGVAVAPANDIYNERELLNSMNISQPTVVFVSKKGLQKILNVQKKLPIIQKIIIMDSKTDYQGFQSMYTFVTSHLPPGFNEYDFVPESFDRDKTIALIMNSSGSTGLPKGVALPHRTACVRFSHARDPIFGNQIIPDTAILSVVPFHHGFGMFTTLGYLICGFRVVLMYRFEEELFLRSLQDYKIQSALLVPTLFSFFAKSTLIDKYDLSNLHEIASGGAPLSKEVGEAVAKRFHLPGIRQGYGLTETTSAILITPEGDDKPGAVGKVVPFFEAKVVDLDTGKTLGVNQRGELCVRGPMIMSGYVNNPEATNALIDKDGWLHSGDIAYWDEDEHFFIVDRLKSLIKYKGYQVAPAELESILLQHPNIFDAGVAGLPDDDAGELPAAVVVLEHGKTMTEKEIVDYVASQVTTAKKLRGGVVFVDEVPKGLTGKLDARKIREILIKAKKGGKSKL
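Luminescence read by CCD imager after adding enzyme (10nM final) to wells holding compound, titrated in qHTS. Substrates 10uM each D-luciferin and ATP; buffer 50mM Tris acetate pH 7.5, 10mM Mg acetate, Tween-20, BSA.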
HEK cytotox – cytotoxic compounds in HEK 293 cells. HEK 293 viability, ATP luminescence (CellTiter-Glo), 48-72 h. Potency, µM (doses to about 115 µM), inactives show at the highest dose activity change, negative = cytotoxicity, most hits filed as inhibitors. 94,000 compounds, 6.6% hits; also: nearly all actives have a fitted effect of over 60% in size
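Pintool-delivered compounds were incubated with HEK 293 cells (250 cells/well) at 37 degree Celsius for 48 or 72 hr. ATP-dependent luminescence (CellTiter-Glo) then reported remaining viable cells.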
NPR1 antag – antagonists of human natriuretic peptide receptor Npr1; P16066; HEK293 hNpr1 GloSensor cGMP, ANP-stimulated luminescence; Potency, µM (titrated, usually from 46.3 µM), without a hit: at the top dose activity change, negative = inhibition, usual class: inhibitors; 76,000 compounds, 1.6% hits; AID 1347048; calls by dose curve; also: nearly all actives have a fitted effect of over 60% in size
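Compound pre-incubated 30 min at room temperature on GloSensor-loaded HEK293 cells stably carrying hNpr1 and the pGS-40F cGMP biosensor. Stimulation uses hNppA at 0.1 nM final; luminescence is taken at baseline and 20 min post-agonist.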
3T3 cytotox – cytotoxic compounds in NIH 3T3 cells. Potency, µM (highest dose often 96.7 µM), inactives show at the highest dose activity change, negative = cytotoxicity, usual class: inhibitors. NIH 3T3 viability, CellTiter-Glo ATP luminescence, 48-72 h. 94,000 compounds, 4.3% hits; also: nearly all actives have a fitted effect of over 55% in size
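First NIH 3T3 cells are plated at 400 cells/well; next compound is pinned in; then plates incubate 48 or 72 hr at 37 °C; finally CellTiter-Glo is added and luminescence read after 10 min.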
Active calls of the source: *; [ ] = dose if it differs, or a comment. Most compounds without a hit are left out; they make up all but 11% or so of the library. Unless noted, calls follow the shape of the dose curve; as a rule, active = well fitted curve in the direction sought with a large enough effect; inconclusive = small, poorly fitted or top-dose-only effect, or another doubt; inactive = no such curve, though single readings can be large; an effect the other way counts as inactive or inconclusive. % is scaled to controls: 0 for no effect and ±100 for the full control effect; potency is read from the fitted curve at half-maximal effect.

`CC(C)CCNC(=O)CCC1CCN(C(=O)c2ccccc2F)CC1` gave Luciferase inh 28µM*, HEK cytotox -22%, NPR1 antag -3% and 3T3 cytotox -28%.
Screening COc1ccccc1CNC(=O)C[C@@H]1CCNC[C@@H]1Cc1cc(-c2ccccc2)on1 returned Luciferase inh inactive, HEK cytotox 63µM*, NPR1 antag -22%[70.6 µM] and 3T3 cytotox 79µM*.
`O=C(NCc1ccccc1F)c1nc2sccn2c1-c1cccc(C(F)(F)F)c1` gave HEK cytotox -9% and 3T3 cytotox -24%.
For O=C(c1cccc(Cl)c1)N1CCN(c2cc(-c3ccccc3)[nH]n2)CC1 the results were Luciferase inh inactive, HEK cytotox 45µM*, NPR1 antag -22% and 3T3 cytotox inconclusive.
Screening Cc1cc(C)c(CNC(=O)c2cc(-c3ccc(CO)cc3)cc3c2OCCN3C)c(=O)[nH]1 returned Luciferase inh inactive, HEK cytotox 89µM*, NPR1 antag 0%[70.6 µM] and 3T3 cytotox 13µM*.
O=C(c1ccncc1)N1CCC2(CC1)NCCc1c2[nH]c2ccccc12 was read as Luciferase inh inactive, HEK cytotox -20%, NPR1 antag 0% and 3T3 cytotox -25%.
`COc1ccc(C)cc1NC(=O)c1cnc(-c2ccc(F)cc2)nc1-c1ccncc1` gave Luciferase inh inactive, HEK cytotox -34%, NPR1 antag inconclusive and 3T3 cytotox -37%.
COc1ccc(CN2CCN(c3nc(C)ccc3C#N)CC2CCO)cc1C (stereo not given) was read as Luciferase inh inactive, HEK cytotox 50µM*, NPR1 antag -19% and 3T3 cytotox inconclusive.
`Cc1cn2nnc(C(=O)NCc3ccc4c(c3)OCO4)c2c(=O)[nH]1` gave Luciferase inh 40µM*, HEK cytotox 7%, NPR1 antag 2% and 3T3 cytotox 4%.
For CC1(C(=O)NCc2cccnc2)CCCc2cnc(Nc3ccccc3)nc21 (stereo not given) the results were Luciferase inh inactive, HEK cytotox -28%[172 µM], NPR1 antag 5%[70.6 µM] and 3T3 cytotox inconclusive.
Screening COc1ccc(Nc2ccnc(N3CCC(C(=O)NCc4ccc(F)cc4)CC3)n2)cc1 returned HEK cytotox inconclusive and 3T3 cytotox 40µM*.
Cc1ccc(C2Cn3cnc(C(=O)N4CCC(C(=O)NCc5ccccc5)CC4)c3CO2)cc1 (stereo not given) was read as Luciferase inh 40µM*, HEK cytotox inconclusive, NPR1 antag -11% and 3T3 cytotox -13%.
Cc1nc2c(c(-c3ccc(O)cc3)n1)CN(Cc1ccccc1)CCC2 was read as Luciferase inh inactive, HEK cytotox inconclusive, NPR1 antag 0% and 3T3 cytotox inconclusive.
Screening CCOC(=O)[C@@H]1[C@@H](O)C(=O)N(Cc2ccccc2)C12CCN(C(=O)Cc1ccc(OC)cc1)CC2 returned HEK cytotox 2% and 3T3 cytotox inconclusive.
`COc1ccc(CN2Cc3[nH]cnc3C[C@H]2C(=O)N(C)Cc2ccccc2)c2ccccc12` gave Luciferase inh inactive, HEK cytotox 40µM*, NPR1 antag -26% and 3T3 cytotox inconclusive.
`CC(=O)Nc1ccc(NC(=O)c2cc3n(n2)CC(c2ccc(Cl)cc2)OC3)cc1` (stereo not given) gave Luciferase inh inactive, HEK cytotox inconclusive, NPR1 antag -17% and 3T3 cytotox -26%.
Screening CCN(C(=O)CCC(=O)N1CCc2nc3cc(-c4ccc(OC)cc4)[nH]n3c(=O)c2C1)c1ccccc1 returned Luciferase inh 16µM*, HEK cytotox inconclusive, NPR1 antag -2% and 3T3 cytotox inconclusive.
COc1ccc(-c2cc(C[C@@H]3CC[C@H](O)[C@@H](CN(Cc4ccccc4OC)Cc4ccccc4OC)O3)no2)cc1 was read as Luciferase inh inconclusive, HEK cytotox inconclusive, NPR1 antag 10µM* and 3T3 cytotox inconclusive.
Cc1ccncc1-c1c(C)nn2c1N(Cc1cccc(OC(F)(F)F)c1)CCC2 was read as Luciferase inh inactive, HEK cytotox 32µM*, NPR1 antag inconclusive and 3T3 cytotox inconclusive.
Cc1ccc([S+](=O)([O-])N2CCCC2C(=O)N2CCC(N3CCCC3=O)CC2)cc1 (stereo not given) was read as HEK cytotox -1% and 3T3 cytotox -16%.
For CCc1ccc(CNC(=O)c2cc3n(n2)CC(c2ccc(Cl)cc2)OC3)cc1 (stereo not given) the results were Luciferase inh inactive, HEK cytotox inconclusive, NPR1 antag inconclusive and 3T3 cytotox 40µM*.

Screening results: PubChem, National Center for Advancing Translational Sciences (NCATS)
